BoNT F protease: blocks Botulinum neurotoxin F light chain protease; Multiplex microsphere protease cleavage assay, flow cytometry; inhibition, % at 10 µM; hit rate 0.22% among 360,000; AID 588497; in the data active = inhibition above about 35%, passing the limit was not always enough; inconclusive = no clear call, values can overlap the other calls; also: plate controls were buffer without enzyme for full effect and enzyme alone for no effect
BoNT-A LC inh2: inhibitors of Botulinum neurotoxin A light chain protease; multiplex microsphere protease substrate cleavage, flow cytometry; inhibition, % at 10 µM; hit rate 0.17% among 360,000; AID 588499; also: plate controls were buffer without enzyme for full effect and enzyme alone for no effect
Autofluor counter: flagged as autofluorescent in microsphere protease counterscreen; compound autofluorescence counterscreen, microsphere flow cytometry; stronger effect = higher value; fluorescence intensity (concentration not given with the values); hit rate 3.1% among 360,000; in the data active = fluorescence intensity above about 16000; inconclusive = no clear call, values can overlap the other calls
Anthrax LF inh2: blocks Bacillus anthracis lethal factor protease; multiplex microsphere protease cleavage assay, LF; inhibition, % at 10 µM; hit rate 0.12% among 360,000; P15917; also: plate controls were buffer without enzyme for full effect and enzyme alone for no effect
Target sequence (P15917 whole entry, looked up): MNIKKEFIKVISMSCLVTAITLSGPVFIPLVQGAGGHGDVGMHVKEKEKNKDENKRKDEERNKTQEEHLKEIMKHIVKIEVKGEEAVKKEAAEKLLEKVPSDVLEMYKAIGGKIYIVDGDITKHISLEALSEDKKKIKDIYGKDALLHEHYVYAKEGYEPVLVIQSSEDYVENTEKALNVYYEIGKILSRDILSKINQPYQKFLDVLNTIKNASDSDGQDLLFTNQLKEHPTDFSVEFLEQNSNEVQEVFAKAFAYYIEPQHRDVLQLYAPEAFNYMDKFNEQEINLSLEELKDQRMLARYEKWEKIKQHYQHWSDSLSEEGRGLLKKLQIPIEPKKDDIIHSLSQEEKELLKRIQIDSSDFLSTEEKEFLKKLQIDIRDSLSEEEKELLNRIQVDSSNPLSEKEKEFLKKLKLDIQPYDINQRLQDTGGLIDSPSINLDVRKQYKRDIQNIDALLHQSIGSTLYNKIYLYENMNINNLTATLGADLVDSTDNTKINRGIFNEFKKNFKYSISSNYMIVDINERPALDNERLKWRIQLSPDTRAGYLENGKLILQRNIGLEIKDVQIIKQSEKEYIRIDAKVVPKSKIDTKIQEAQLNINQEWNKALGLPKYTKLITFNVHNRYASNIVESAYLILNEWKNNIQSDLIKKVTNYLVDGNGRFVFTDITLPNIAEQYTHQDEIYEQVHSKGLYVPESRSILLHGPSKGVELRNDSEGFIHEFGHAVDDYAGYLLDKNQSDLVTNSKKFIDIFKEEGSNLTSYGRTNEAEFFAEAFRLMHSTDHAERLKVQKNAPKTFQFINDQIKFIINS
Active calls of the source: *; u = inconclusive. Rows were chosen to be rich in hits. Some 3.5% of all compounds tested hit in one or more screens of this group. Rule as the data show it, unless noted: active = inhibition above about 30%; inconclusive = no clear call, values can overlap the other calls; inactive = below that.

SMILES	BoNT F protease	BoNT-A LC inh2	Autofluor counter	Anthrax LF inh2
Cc1nc(NC(C)C(=O)O)c2nc(C)oc2n1 (stereo not drawn)	3	2	21393*	-1
O=C(c1ccccc1)N1CCC2(CC1)OCCO2	-7	0	5478	-2
NC(=O)NN=C1CCC(OCc2ccccc2)CC1CC(=O)O (stereo not drawn)	-24	-1	4295	-11
CN(CCc1ccccn1)C(=S)Nc1ccc(Cl)c(Cl)c1	-5	-1	4665	-3
COc1ccc(S(=O)(=O)Cc2ccc(C(=O)NC3CCCCC3)o2)cc1	-5	-1	4308	3
CC(C)CNC(=S)NNC(=O)c1ccc2c(c1)OCO2	-6	-5	17145*	-7
O=C(NC(=S)Nc1ccc(N2CCCCC2)cc1)c1ccco1	2	3	20910*	-14
O=C(Nc1ccc(Cl)c(Cl)c1)c1ccccc1	-7	0	4038	-7
Cc1cc(C(=O)N2CCC2(C)C(=O)Nc2cc(C(C)(C)C)nn2C)nn1C (stereo not drawn)	1	0	3403	1
CCN(c1ccccc1)S(=O)(=O)c1cc(OC)ccc1OC	1	1	22526*	-3
O=C(Nc1ccccc1C(=O)NCc1cccnc1)c1ccco1	11	-1	4748	-1
Cc1ccc(S(=O)(=O)N2CCN(C(=O)N3CCOCC3)C2C)cc1 (stereo not drawn)	-1	-1	23303*	-1
COc1cccc(-c2nc(CS(=O)CC(=O)NCCc3ccccc3)c(C)o2)c1 (stereo not drawn)	4	0	4236	-1
Cc1cccc(C(=O)NCC(=O)NCC2COc3ccccc3O2)c1 (stereo not drawn)	-12	-5	u	-2
CCOC(=O)Cc1csc(NC(=O)NC2(C(F)(F)F)Oc3ccccc3O2)n1	-4	-1	16388*	-4
COCc1cc(C)nc(N2CCN(c3ccccc3)CC2)c1C#N	-1	-1	23159*	-1
COc1cc(C(=O)NCC(c2cccs2)N2CCOCC2)cc(OC)c1OC (stereo not drawn)	-3	-2	6325	0
Cn1nnnc1SCc1c(F)cccc1F	6	3	21178*	-8
O=C(CCN1C(=O)COc2ccccc21)NCCN1CCOCC1	-1	-1	9031	-4
O=[N+]([O-])c1cccnc1N1CCOCC1	8	u	19529*	5
COc1ccc(OC)c(C(=O)c2nc3c(n2O)CCCCC3)c1	-6	-2	23230*	-2
COc1cccc(NC(=O)CNC(=O)c2ccc(OC)c(OC)c2)c1	-12	-1	4182	-6
Cc1ccc(C(=O)C2CCN(CC(=O)Nc3ccc4c(c3)OCCO4)CC2)cc1	-3	1	23981*	0
Cc1c(NC(=O)c2ccco2)c(=O)n(-c2ccccc2)n1C	u	2	3714	0
Cc1ccc(S(N)(=O)=O)c(C)c1N1CCCC1=O	4	-1	3405	8
SMILES	BoNT F protease	BoNT-A LC inh2	Autofluor counter	Anthrax LF inh2
CCn1c(=O)c2c(nc(SCC(=O)N3CCC(C)CC3)n2C)n(C)c1=O	0	2	4164	-1
Cc1ccc(C(=O)Nc2ccc3c(c2)nc2n3CCSC2)cc1	4	2	23988*	5
O=C(CSc1ncccn1)n1c2c(c3ccccc31)CCCC2	-67	-8	18875*	-9
CCC1(CC)NC(=O)N(CC(=O)OCC(=O)c2ccccc2OC)C1=O	0	-2	6179	0
CCCCn1c(O)c(C(CC)=NCc2ccc(F)cc2)c(=O)[nH]c1=O	-2	1	u	-22
S=C(Nc1ccccc1)Nc1ccc(OCc2ccccc2)cc1	4	u	19054*	-6
O=C1C(CN2CCCC2)CCCC1CN1CCCC1 (stereo not drawn)	-4	0	3672	-2
Cc1ccc(C)c2[nH]c(=O)c(CN(Cc3ccco3)S(=O)(=O)c3ccc4c(c3)OCCO4)cc12	5	3	22529*	-2
CN(C)c1cc(-c2ccc(Cl)c(Cl)c2)oc(=O)c1Cl	u	-2	4104	10
COc1cccc(-c2nnc3n2N=C(c2cc(OC)ccc2OC)CS3)c1	-5	0	5429	4
Cc1ccc(S(=O)(=O)c2c(N)n(/N=C/c3ccco3)c3nc4ccccc4nc23)cc1	-4	0	20865*	-4
O=C(O)CCN1C(=O)/C(=C\c2ccc(-c3nc4ccccc4s3)o2)SC1=S	11	47*	2421	40*
